Assay results reported in PubChem BioAssay.
Records with an inconclusive call do not appear. Active and inactive are the calls of the source.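 Rule for the calls, unless noted: active = normalized viability below 100% at a tested concentration; inactive = the rest.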

Assays:
[1] = ovarian cancer cell viability with rucaparib, profiling panel, oncology-focused library, rucaparib conditional (AID 1508598); settings: patient-derived ovarian cancer cells, CellTiter-Glo viability, 144 h, stronger effect = lower value
[2] = LFS_MB_P medulloblastoma growth inhibition, cell-based, chromothripsis tumors, cisplatin or BGB combos (AID 1671449; in the data active = inhibition above about 80%;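 note: cells exposed for 96 hours; 0% = vehicle DMSO and 100% = killing by high DMSO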); settings: LFS_MB_P medulloblastoma cells
[3] = HDN33 neuroblastoma growth inhibition, cell-based, chromothripsis tumors, cisplatin or BGB combos (AID 1671450; in the data active = inhibition above about 80%;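 note: cells exposed to compound for four days; 0% = vehicle DMSO and 100% = cell killing by high DMSO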); settings: HDN33 neuroblastoma cells, stronger effect = higher value
[4] = ICB984 medulloblastoma cell growth inhibition, synergistic combos for chromothripsis tumors, cisplatin or BGB combos (AID 1671451; call rule not given here;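 note: cells exposed for 96 hours before readout; 0% = vehicle DMSO and 100% = killing by high DMSO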); settings: ICB984 medulloblastoma cells, drug combinations, stronger effect = higher value
[5] = HTB85 osteosarcoma cell growth inhibition, synergistic combos for chromothripsis tumors, BGB or cisplatin IC20 combos (AID 1671453; in the data active = inhibition above about 80%;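 note: cells exposed for 96 hours before readout; 0% = vehicle DMSO and 100% = high DMSO killing control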); settings: HTB85 osteosarcoma cells, drug combinations, stronger effect = higher value
[6] = growth inhibition of DIPG glioma cells, dose response, cell-based, SU-DIPG-XVII, MIPE5.0, CellTiter-Glo, qHTS (AID 1347060; cut-off not given, nearly all actives have AC50 up to about 26 µM;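 note: cells exposed to compound for 48 hours before viability readout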); settings: SU-DIPG-XVII viability, CellTiter-Glo ATP luminescence
[7] = growth inhibition of DIPG glioma cells, dose response, cell-based, SU-DIPG-XIII, MIPE4.0, CellTiter-Glo, qHTS (AID 1347061; cut-off not given, nearly all actives have AC50 up to about 37 µM;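 note: cells exposed to compound for 48 hours before readout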); settings: SU-DIPG-XIII viability, CellTiter-Glo ATP luminescence
[8] = growth inhibition of DIPG glioma cells, dose response, cell-based, JHH-DIPG-1, MIPE4.0, CellTiter-Glo, qHTS (AID 1347062; cut-off not given, nearly all actives have AC50 up to about 27 µM;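 note: cells exposed to compound for two days before readout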); settings: JHH-DIPG-1 viability, CellTiter-Glo ATP luminescence
[9] = growth inhibition of DIPG glioma cells, dose response, cell-based, SU-DIPG-IV, MIPE4.0, CellTiter-Glo, qHTS (AID 1347063; cut-off not given, nearly all actives have AC50 up to about 30 µM;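 note: compound exposure lasted 48 hours before the viability readout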); settings: SU-DIPG-IV viability, CellTiter-Glo ATP luminescence
[10] = growth inhibition of DIPG glioma cells, dose response, cell-based, SU-DIPG-XIII, MIPE5.0, CellTiter-Glo, qHTS (AID 1347064; cut-off not given, nearly all actives have AC50 up to about 23 µM;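 note: cells exposed to compound for 48 hours before the viability read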); settings: SU-DIPG-XIII viability, CellTiter-Glo ATP luminescence
[11] = viability loss in pontine glioma line – cell-based, SU-DIPG-XXV, MIPE5.0, CellTiter-Glo, qHTS, dose response (AID 1347065; cut-off not given, nearly all actives have AC50 up to about 26 µM;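 note: cells exposed to compound for 48 hours before ATP readout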); settings: CellTiter-Glo ATP luminescence
[12] = SU-DIPG-VI glioma cell viability, MIPE4.0 library, CellTiter-Glo luminescence, qHTS (AID 1347066; cut-off not given, nearly all actives have AC50 up to about 30 µM;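 note: cells exposed to compound for 48 hours before readout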); settings: CellTiter-Glo ATP luminescence
[13] = JHH-DIPG-1 glioma cell viability, MIPE5.0 library, CellTiter-Glo luminescence, qHTS (AID 1347067; cut-off not given, nearly all actives have AC50 up to about 26 µM;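 note: cells exposed to compound for 48 hours before readout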); settings: JHH-DIPG-1 glioma viability, CellTiter-Glo ATP luminescence
[14] = SU-DIPG-XXV glioma cell viability, MIPE5.0 library, qHTS (AID 1347068; cut-off not given, nearly all actives have IC50 up to about 30 µM;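 note: cells exposed to compound for 48 hours before viability readout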)
[15] = modifiers of HSF1 nuclear foci, imaging, Selleck Cancer Library (AID 1347162; in the data active = plate-normalised HSF1 focus index below about 0.46); settings: human cells, at 10 µM; SSMD: measured here: HSF1 foci SSMD mean; cell count: measured here: cell number; plate-normalised HSF1 focus index: stronger effect = lower value
[16] = at 0.0195 µM, OCI-C5x cells, with rucaparib 10 µM, 100% = cells with rucaparib alone
[17] = at 0.0195 µM, OCI-C5x cells, without rucaparib
[18] = at 0.0195 µM, OCI-P5x cells, with rucaparib 20 µM, 100% = cells with rucaparib alone
[19] = at 0.0195 µM, OCI-P5x cells, without rucaparib
[20] = at 0.0781 µM, OCI-C5x cells, with rucaparib 10 µM, 100% = cells with rucaparib alone
[21] = at 0.0781 µM, OCI-C5x cells, without rucaparib
[22] = at 0.0781 µM, OCI-P5x cells, with rucaparib 20 µM, 100% = cells with rucaparib alone
[23] = at 0.0781 µM, OCI-P5x cells, without rucaparib
[24] = at 0.313 µM, OCI-C5x cells, with rucaparib 10 µM, 100% = cells with rucaparib alone
[25] = at 0.313 µM, OCI-C5x cells, without rucaparib
[26] = at 0.313 µM, OCI-P5x cells, with rucaparib 20 µM, 100% = cells with rucaparib alone
[27] = at 0.313 µM, OCI-P5x cells, without rucaparib
[28] = at 1.25 µM, OCI-C5x cells, with rucaparib 10 µM, 100% = cells with rucaparib alone
[29] = at 1.25 µM, OCI-C5x cells, without rucaparib
[30] = at 1.25 µM, OCI-P5x cells, with rucaparib 20 µM, 100% = cells with rucaparib alone
[31] = at 1.25 µM, OCI-P5x cells, without rucaparib
[32] = at 5 µM, OCI-C5x cells, with rucaparib 10 µM, 100% = cells with rucaparib alone
[33] = at 5 µM, OCI-C5x cells, without rucaparib
[34] = at 5 µM, OCI-P5x cells, with rucaparib 20 µM, 100% = cells with rucaparib alone
[35] = at 5 µM, OCI-P5x cells, without rucaparib

CC(=O)Nc1nc(C)c(-c2ccc(Cl)c(S(=O)(=O)NCCO)c2)s1
3.46%: inhibition ([4]; BGB IC40 combo, at 0.005 µM)
42.2%: inhibition ([5]; measured here: with BGB IC20, at 5 µM)
24.2%: inhibition ([3]; measured here: with cisplatin IC20 combination, at 0.5 µM)
23.5%: inhibition ([2]; measured here: combination with cisplatin, at 5 µM, stronger effect = higher value)
27.3%: inhibition ([4]; cisplatin combo, at 0.05 µM)
5.64%: inhibition ([4]; measured here: 5 uM single agent, at 5 µM)
inactive: viability [1, 16] 103% | viability [1, 17] 120% | viability [1, 19] 115% | viability [1, 21] 125% | viability [1, 23] 107% | viability [1, 25] 116% | viability [1, 27] 108% | viability [1, 29] 122% | viability [1, 31] 110% | viability [1, 33] 132% | inhibition ([2]; at 0.5 µM, stronger effect = higher value) -45.2% | inhibition ([3]; at 0.5 µM) 22.6% | inhibition ([4]; at 0.5 µM) -2.76% | inhibition ([5]; at 0.5 µM) 10.5%
-42%: inhibition ([2]; measured here: combination with BGB IC40, at 0.005 µM)
-7.74%: inhibition ([2]; measured here: combination with BGB IC40, at 0.05 µM)
11.8%: inhibition ([5]; measured here: with BGB IC20, at 0.5 µM)
-19.5%: inhibition ([4]; cisplatin combo, at 0.5 µM)
46.6%: inhibition ([5]; single agent, at 5 µM)
active: viability [1, 18] 99.1% | viability [1, 20] 90.4% | viability [1, 22] 89.5% | viability [1, 24] 93.3% | viability [1, 26] 88.3% | viability [1, 28] 95.9% | viability [1, 30] 92.7% | viability [1, 32] 94.4% | viability [1, 34] 39.1% | viability [1, 35] 60.5%
-52.3%: inhibition ([2]; measured here: combination with cisplatin, at 0.5 µM, stronger effect = higher value)
18.5%: inhibition ([3]; BGB combo, at 5 µM)
30.7%: inhibition ([4]; BGB IC40 combo, at 0.05 µM)
13.7%: inhibition ([3]; measured here: with BGB IC20 combination, at 0.5 µM)
30.2%: inhibition ([5]; measured here: with cisplatin IC20, at 5 µM)
-29.7%: inhibition ([2]; measured here: combination with BGB IC20, at 0.005 µM)
45%: inhibition ([3]; single agent, at 5 µM)
-5.45%: inhibition ([4]; BGB IC20 combo, at 0.005 µM)
2.87%: inhibition ([4]; cisplatin combo, at 5 µM)
8.49%: inhibition ([5]; measured here: with cisplatin IC20, at 0.5 µM)
37%: inhibition ([3]; cisplatin combo, at 5 µM)

NC(=O)Nc1cc(-c2cccc(F)c2)sc1C(=O)N[C@H]1CCCNC1
active: AC50 [6] 1.48 µM | AC50 [7] 20.9 µM | AC50 [8] 0.526 µM | AC50 [9] 5.9 µM | AC50 [10] 2.09 µM | AC50 [11] 1.18 µM | AC50 [12] 18.7 µM | AC50 [13] 3.32 µM | IC50 [14] 2.95 µM | viability ([1]; at 0.000305 µM, OCI-C5x cells, without rucaparib) 94.3% | viability ([1]; at 0.000305 µM, OCI-P5x cells, with rucaparib 20 µM, 100% = cells with rucaparib alone) 76% | viability ([1]; at 0.000305 µM, OCI-P5x cells, without rucaparib) 79.5% | viability ([1]; at 0.00122 µM, OCI-C5x cells, without rucaparib) 97.4% | viability ([1]; at 0.00122 µM, OCI-P5x cells, with rucaparib 20 µM, 100% = cells with rucaparib alone) 73.7% | viability ([1]; at 0.00122 µM, OCI-P5x cells, without rucaparib) 86.4% | viability ([1]; at 0.00488 µM, OCI-C5x cells, without rucaparib) 97.4% | viability ([1]; at 0.00488 µM, OCI-P5x cells, with rucaparib 20 µM, 100% = cells with rucaparib alone) 56.6% | viability ([1]; at 0.00488 µM, OCI-P5x cells, without rucaparib) 87.5% | viability [1, 17] 81.6% | viability [1, 18] 55.1% | viability [1, 19] 90.2% | viability [1, 20] 81.1% | viability [1, 21] 53.1% | viability [1, 22] 44.5% | viability [1, 23] 73.5% | viability [1, 24] 48% | viability [1, 25] 30.6% | viability [1, 26] 26% | viability [1, 27] 21.6% | viability [1, 28] 33.5% | viability [1, 29] 20% | viability [1, 30] 13.7% | viability [1, 31] 9.05% | viability [1, 32] 13% | viability [1, 33] 8.94% | viability [1, 34] 6.86% | viability [1, 35] 3.71%
-1.43: SSMD [15]
7360: cell count [15]
inactive: plate-normalised HSF1 focus index [15] 0.95 | viability ([1]; at 0.000305 µM, OCI-C5x cells, with rucaparib 10 µM, 100% = cells with rucaparib alone) 130% | viability ([1]; at 0.00122 µM, OCI-C5x cells, with rucaparib 10 µM, 100% = cells with rucaparib alone) 134% | viability ([1]; at 0.00488 µM, OCI-C5x cells, with rucaparib 10 µM, 100% = cells with rucaparib alone) 117% | viability [1, 16] 108%
